# In PMC4336329 (PLoS ONE, 2015):
# The campaign covered roughly 310,000 compounds. About 14,000 (4.5%) showed an effect of 50% or more. The effect is printed as a negative number. This excerpt belongs to a sample that is enriched for strong results.
# Molecular target: human ether-à-go-go-related gene (hERG) potassium channel (human, UniProt Q12809)
# Assay: primary screen, population patch clamp on CHO cells stably expressing hERG; higher = less effect of the substance
# 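Further: peak tail current of the secondary pulse compared with the same well before compound.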
# human ether-à-go-go-related gene (hERG) potassium channel, sequence (Q12809 whole entry, looked up): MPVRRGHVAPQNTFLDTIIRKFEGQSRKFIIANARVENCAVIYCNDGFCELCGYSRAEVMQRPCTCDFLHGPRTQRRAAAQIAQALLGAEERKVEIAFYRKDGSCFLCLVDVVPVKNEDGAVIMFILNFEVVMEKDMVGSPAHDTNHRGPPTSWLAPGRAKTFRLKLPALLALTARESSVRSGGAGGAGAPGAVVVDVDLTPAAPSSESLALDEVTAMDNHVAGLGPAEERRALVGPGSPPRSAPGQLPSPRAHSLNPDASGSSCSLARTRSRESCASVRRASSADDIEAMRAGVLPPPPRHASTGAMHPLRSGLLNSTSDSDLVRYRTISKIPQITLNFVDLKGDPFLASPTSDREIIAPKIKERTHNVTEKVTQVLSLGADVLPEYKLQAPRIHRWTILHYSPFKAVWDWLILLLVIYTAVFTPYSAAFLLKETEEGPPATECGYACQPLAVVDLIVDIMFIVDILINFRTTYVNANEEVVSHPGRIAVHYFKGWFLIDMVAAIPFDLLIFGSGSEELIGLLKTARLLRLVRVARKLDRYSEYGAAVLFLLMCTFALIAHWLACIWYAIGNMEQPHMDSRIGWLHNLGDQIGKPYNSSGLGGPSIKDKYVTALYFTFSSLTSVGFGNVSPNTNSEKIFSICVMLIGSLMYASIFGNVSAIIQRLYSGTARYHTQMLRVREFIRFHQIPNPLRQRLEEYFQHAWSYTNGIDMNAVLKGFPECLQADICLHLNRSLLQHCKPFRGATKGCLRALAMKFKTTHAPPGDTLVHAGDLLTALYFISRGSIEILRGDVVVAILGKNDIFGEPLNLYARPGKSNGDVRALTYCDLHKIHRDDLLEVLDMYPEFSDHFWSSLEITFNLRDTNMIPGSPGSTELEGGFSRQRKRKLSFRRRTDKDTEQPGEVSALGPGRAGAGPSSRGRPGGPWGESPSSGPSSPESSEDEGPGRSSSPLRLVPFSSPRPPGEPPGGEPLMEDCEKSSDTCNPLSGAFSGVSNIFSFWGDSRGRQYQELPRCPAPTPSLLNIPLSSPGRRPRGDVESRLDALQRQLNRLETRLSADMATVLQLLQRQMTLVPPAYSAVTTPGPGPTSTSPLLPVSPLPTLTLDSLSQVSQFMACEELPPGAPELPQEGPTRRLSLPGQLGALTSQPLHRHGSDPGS
row,Compound,"hERG current change (%, negative = inhibition) at 10uM [%]"
1,N#Cc1cc2c(=O)n3ccccc3nc2n(-c2ccc(Cl)cc2)c1=O,5.19
2,COc1ccc(CN(C)C(=O)Cn2ccc(NC(=O)OCc3ccccc3)nc2=O)cc1OC,-20.4
3,COc1ccccc1NC(=O)CSc1nc2sc3c(c2c(=O)n1-c1ccccc1)CCN(C)C3,-26
4,O=C(NCCOc1ccccc1)c1cc([N+](=O)[O-])ccc1N1CCOCC1,-62.1
5,CCOC(=O)CSc1nnc(NC(=O)c2cc([N+](=O)[O-])cc([N+](=O)[O-])c2)s1,-8.83
6,Cc1nnc(SCC(=O)Nc2ccc(N3CCOCC3)cc2)o1,10.3
7,CN(C1CCCCC1)S(=O)(=O)c1cccc(C(=O)Nc2ccccn2)c1,-53.7
8,Cc1ccc(COC(=O)c2cc([N+](=O)[O-])ccc2N2CCOCC2)cc1,-53.7
9,CCC1CCCCN1C(=O)CSc1nnc(-c2ccco2)o1 (stereo not drawn),4.11
10,COc1cccc(CNC(=O)Nc2cccs2)c1,11
11,O=c1ccc(/C=C/c2ccccc2)nn1Cc1ccc(Cl)cc1Cl,8.47
12,O=C(Nc1nnc(C2=COCCO2)o1)c1cccc(F)c1,16.7
13,O=C(NCCCN1CCN(c2cccc(Cl)c2)CC1)C1(S(=O)(=O)c2ccc(Cl)cc2)CC1,-71
14,CCn1c(SCC(N)=O)nnc1-c1ccco1,3.15
15,CCOCCCNS(=O)(=O)c1cc2[nH]c3c(c2cc1C)C(=O)CC(C)(C)C3,-6.44
16,Cc1cccc(N2CCN(C(=O)Cn3nc(C)n4cccc4c3=O)CC2C)c1 (stereo not drawn),1.19
17,COc1cc(/C=C(/C#N)c2nc3ccccc3[nH]2)ccc1OC(=O)c1ccco1,-6.24
18,Cn1nnnc1SCc1nc2scc(-c3ccccc3)c2c(=O)[nH]1,-3.59
19,O=C(N/C(=C/c1cccc([N+](=O)[O-])c1)C(=O)N1CCCCC1)c1cccs1,-7.23
20,CC(=O)N1CCc2c(sc(NC(=O)CCS(=O)(=O)c3ccc(C)cc3)c2C(N)=O)C1,2.54
21,O=C(Nc1cc([N+](=O)[O-])ccc1C(=O)NCCN1CCOCC1)c1ccccc1,-44.9
22,NS(=O)(=O)c1ccc(CCNc2nc3c(-c4cccc(F)c4)nnn3c3ccccc23)cc1,21.5
23,C/C=C/c1ccc(OCCN2C(=O)NC(C)(C)C2=O)c(OC)c1,6.58

row,Compound,"hERG current change (%, negative = inhibition) at 10uM [%]"
1,Cc1cc(C)cc(SCc2noc(C(=O)NC(C)C)c2C(=O)O)c1,33.6
2,CCOC(=O)N1CCC(NC(=O)CS(=O)Cc2nc(-c3ccc(C)cc3)oc2C)CC1 (stereo not drawn),-2.4
3,COc1ccc(C2C(C#N)=C(N)N(c3sc4c(c3C#N)CCCC4)C3=C2C(=O)CC(C)(C)C3)cc1 (stereo not drawn),-2.99
4,Cc1coc2cc3oc(=O)c(CCC(=O)N4CCC(C(=O)O)(c5ccccc5)CC4)c(C)c3cc12,0.933
5,Cc1ccc([N+](=O)[O-])cc1Nc1nc(N2CCOCC2)nc(N2CCOCC2)n1,-13.5
6,Cc1ccccc1C(=O)N1CCN(c2ccc([N+](=O)[O-])c(NCc3cccnc3)c2)CC1,-27
7,CCCOC(=O)c1ccc(NC(=O)C(=O)NCCN(CC)CC)cc1,-52.1
8,CCOc1ccc(S(=O)(=O)Nc2ccc(C(=O)NCc3ccncc3)cc2)cc1,-22.2
9,O=C(NCc1cccs1)c1noc2c1CCCC2,-2.52
10,OCC1(Cc2ccc(Cl)cc2)CCN(Cc2ccc(Oc3ncccn3)cc2)CC1,-74.1
11,CC1CCCN(C(=O)COC(=O)c2cc([N+](=O)[O-])ccc2N2CCOCC2)C1 (stereo not drawn),-14.6
12,Cc1cc(C)n(C(=O)c2cccc([N+](=O)[O-])c2)n1,-5.46
13,O=C(NCc1cccs1)c1cc(-c2ccccc2)nn1CC1CC(c2cccc([N+](=O)[O-])c2)=NO1 (stereo not drawn),-66.9
14,COCCNC(=S)N/N=C/c1c2ccccc2cc2ccccc12,15.5
15,COc1ccc(-n2c(SCc3ccc([N+](=O)[O-])cc3)nnc2-c2ccccc2)cc1,-24.4
16,C=CCOc1ccc(CNc2ccc3[nH]c(=O)[nH]c3c2)cc1,1.57
17,CCC(C)NC(=O)CSc1c2c(nc3ccccc13)CCCC2 (stereo not drawn),-7.98
18,CCCCc1nc2cc(C(=O)NCc3ccccn3)ccc2o1,2.61
19,CCSc1nnc(NC(=O)CCNS(=O)(=O)c2cc(Br)cnc2N)s1,0.00778
20,CCOc1ccc(OCCOCCN2CCc3ccccc3C2)cc1,-74.8
21,COc1ccccc1Nc1nc(C)cc(=O)[nH]1,-7.91
22,Cc1c(Cl)c([N+](=O)[O-])nn1Cc1ccc(C(=O)N/N=C\c2cc(Cl)ccc2O)o1,14.9
